IP6K1 inhibitor – blocks human inositol hexakisphosphate kinase 1; Q92551; IP6K1 kinase, ADP-Glo luminescence, 2 h; active compounds read low; activity change, % (series mostly up to about 58 µM); actives 0.81% (n = 140,000); in the data active means activity change below about -25%
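ADP-Glo luminescence measures ADP made by human IP6K1 during a 2 h RT reaction with ATP/IP6 (mix at 1.3 mM/130 uM); top library doses 57.5 and 19.1 uM final.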
SNCA expr inh – SNCA gene expression inhibition; HEK-293 SNCA-luciferase knock-in, luminescence, 24 h; Potency, µM (doses to about 57.2 µM), most hits filed as inhibitors; actives 0.17% (n = 140,000); further: nearly all actives have a fitted effect of over 45% in size
HEK293 viab – reduces viability of HEK-293 SNCA reporter cells. actives 0.12% (n = 150,000). AID 1671193. HEK-293-SNCA-luc viability, GF-AFC fluorescence, 24 h. Potency, µM (doses to about 57.1 µM), hits mostly cytotoxic; further: nearly all actives have a fitted effect of over 30% in size
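Cytotoxicity counterscreen: after 24 h compound treatment of genome-edited SNCA-luciferase HEK-293 cells, live-cell protease substrate GF-AFC read by fluorescence after 30 min; activity scaled between DMSO (0%) and medium-only (-100%), curves Hill-fitted.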
KDM5B inhibitor – blocks human KDM5B histone demethylase activity | Q9UGL1 | KDM5B demethylase, FDH-coupled NADH fluorescence (FDH is formaldehyde dehydrogenase) | Potency, µM (top dose mostly 57.7 µM), hits mostly inhibitors | actives 2.6% (n = 220,000) | AID 1347165; further: nearly all actives have a fitted effect of over 70% in size
Target sequence (Q9UGL1 whole entry, looked up): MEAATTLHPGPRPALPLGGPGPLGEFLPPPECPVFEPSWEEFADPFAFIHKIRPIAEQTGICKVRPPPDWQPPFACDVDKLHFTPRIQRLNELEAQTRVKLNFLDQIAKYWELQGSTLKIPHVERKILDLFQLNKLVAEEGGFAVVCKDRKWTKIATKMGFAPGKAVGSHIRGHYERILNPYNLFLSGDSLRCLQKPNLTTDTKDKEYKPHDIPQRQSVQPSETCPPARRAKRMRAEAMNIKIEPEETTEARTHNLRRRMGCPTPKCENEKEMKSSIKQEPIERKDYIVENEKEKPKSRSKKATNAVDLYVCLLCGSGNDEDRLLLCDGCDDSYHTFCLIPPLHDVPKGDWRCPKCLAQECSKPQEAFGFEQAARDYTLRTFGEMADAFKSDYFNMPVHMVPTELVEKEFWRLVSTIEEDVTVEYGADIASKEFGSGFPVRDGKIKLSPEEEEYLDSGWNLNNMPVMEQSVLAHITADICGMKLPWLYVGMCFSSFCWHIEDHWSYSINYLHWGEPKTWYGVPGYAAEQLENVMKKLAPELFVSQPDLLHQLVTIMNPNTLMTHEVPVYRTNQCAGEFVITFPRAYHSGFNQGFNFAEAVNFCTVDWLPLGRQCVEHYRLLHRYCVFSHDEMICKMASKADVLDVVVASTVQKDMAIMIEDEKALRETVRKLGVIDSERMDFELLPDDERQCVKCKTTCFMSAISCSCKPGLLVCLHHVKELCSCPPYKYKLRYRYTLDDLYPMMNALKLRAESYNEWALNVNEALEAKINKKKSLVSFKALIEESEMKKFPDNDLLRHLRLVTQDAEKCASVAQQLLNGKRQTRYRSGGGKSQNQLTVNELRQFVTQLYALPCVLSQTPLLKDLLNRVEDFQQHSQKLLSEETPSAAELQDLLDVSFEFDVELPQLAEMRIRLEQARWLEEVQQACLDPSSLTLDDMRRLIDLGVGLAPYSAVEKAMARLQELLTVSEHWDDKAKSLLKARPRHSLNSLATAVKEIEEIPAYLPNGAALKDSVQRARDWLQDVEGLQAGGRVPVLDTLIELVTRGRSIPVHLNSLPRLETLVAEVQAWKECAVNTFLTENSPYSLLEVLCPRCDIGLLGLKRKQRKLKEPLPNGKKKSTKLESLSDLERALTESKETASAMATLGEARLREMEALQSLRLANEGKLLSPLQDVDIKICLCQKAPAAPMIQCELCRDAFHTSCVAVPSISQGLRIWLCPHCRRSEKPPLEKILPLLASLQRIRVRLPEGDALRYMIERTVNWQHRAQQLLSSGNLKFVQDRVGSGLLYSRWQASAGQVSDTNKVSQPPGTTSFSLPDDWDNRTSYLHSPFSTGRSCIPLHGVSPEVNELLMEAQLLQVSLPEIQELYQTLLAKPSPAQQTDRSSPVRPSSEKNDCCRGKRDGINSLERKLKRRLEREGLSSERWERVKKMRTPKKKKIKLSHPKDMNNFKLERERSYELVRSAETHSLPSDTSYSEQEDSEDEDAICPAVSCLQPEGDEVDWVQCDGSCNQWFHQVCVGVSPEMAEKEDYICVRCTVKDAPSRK
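Compound dilutions met 200 nM (final) KDM5BΔAP for 10 min at room temperature before substrate addition. The substrate mix held 12.5 µM H3K4me3 with cofactors 25 µM α-ketoglutarate and 50 µM Fe²⁺. NADH signal gain over 30 min defined activity.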
Numbers stand for hits; n = inactive; u = inconclusive; x = not tested or not shown; ! = not active in a repeat; [ ] = dose if it differs, or a comment. An excerpt weighted towards active compounds, which were near 3% of everything screened. Unless noted, the call rests on the fitted dose curve; in most records, active means well fitted curve in the direction sought with a large enough effect; inconclusive means small, poorly fitted or top-dose-only effect, or another doubt; inactive means no such curve, though single readings can be large; an effect the other way counts as inactive or inconclusive.

SMILES | IP6K1 inhibitor | SNCA expr inh | HEK293 viab | KDM5B inhibitor
O=c1[nH]c(CN2CCCCCCC2)nc2ccsc12 | x | x | x | n
COc1ccc(-c2ccc3c(n2)CN(Cc2ccc(F)cc2)C(=O)CO3)cc1 | n | u | u | 22.4µM
O=C(Nc1cccc2cccnc12)c1cccc(Cl)c1Cl | x | x | x | n
CCc1ccccc1NC(=O)c1cc2c(N3CCSCC3)nc(C)cn2n1 | n | n | n | 28µM
Cc1nn2c(N3CCC(O)C3)cc(-c3ccccc3)nc2c1C (stereo not drawn) | n | n | n | 28.2µM
CNC(=O)c1ccc2nnc(-c3ccc(Cl)cc3)n2c1 | n | n | n | x
C=CCNC(=O)c1cccn2nccc12 | n | u | n | 32µM
COCCNc1ncccc1-c1noc([C@@H]2CCCN2Cc2ccccc2OC)n1 | n | n | n | u
CC(O)c1cc2n(n1)CCCN(C(=O)CCc1cn3ccccc3n1)C2 (stereo not drawn) | n | n | n | 25.1µM
Cc1nn2c(c1-c1ccccc1N1CCCC1)N(C(=O)C1CCOCC1)CCC2 | n | u | n | 28µM
Cc1nc2scc(CC(=O)N3CCCC3)n2c(=O)c1-c1cc(C)n(-c2ccc(F)cc2)n1 | n | n | n | u
COc1ccc(NC(=O)N2Cc3[nH]cnc3C[C@H]2c2nc(-c3ccc(C)cc3)no2)cc1 | n | u | u | u
COc1nc2nc(CC3CC3)n(C)c2cc1-c1ccnc(C)c1 | n | n | n | 40µM
CS(=O)(=O)Cc1ccc(C(=O)Nc2ccc(F)cc2F)cc1 | x | x | x | n
COc1ccc(C2Cn3nnc(-c4noc(-c5ccc(C)cc5C)n4)c3CO2)cc1 (stereo not drawn) | n | n | n | u
Cc1nc(CN2CC3(CCN(C)C3)c3cc(C(=O)NCc4ccccc4)ccc32)cs1 (stereo not drawn) | n | n | n | 35.5µM
CN(CC(=O)Nc1ccc(Cl)c(C(F)(F)F)c1)Cc1cc(Cl)cc2c1OCOC2 | x | x | x | n
CCOC(=O)[C@H]1[C@@H](O)C(=O)N(Cc2ccccc2)C12CCN(C(=O)CC(C)(C)C)CC2 | n | x | x | x
CNC(=O)c1cc(Nc2cccc(N(C)C)c2)cc2c1OCCN2Cc1cccnc1 | n | n | n | u
Cc1ccc(NC(=O)c2nc3sccn3c2-c2ccncc2)cc1 | n | n | n | x
O=C(NCc1ccc(F)cc1)C1CC(=O)N(c2n[nH]c3ccccc23)C1 (stereo not drawn) | n | n | n | u
O=C(NC1CCOCC1)c1cc(-c2ccccc2F)cc2c1OCCN2Cc1cccnc1 | n | n | n | 22µM
O=C(NCc1nnc2ccc(-c3ccc(Cl)cc3)nn12)c1cc(F)ccc1F | n | n | n | u
Nc1cccc(COCC(F)(F)C(F)F)c1 | x | x | x | n
COc1ccc(C2=CC(c3ccc(Cl)cc3)n3nnnc3N2)c(OC)c1 (stereo not drawn) | x | x | x | n
SMILES | IP6K1 inhibitor | SNCA expr inh | HEK293 viab | KDM5B inhibitor
O=C(Nc1ccccc1)c1nc2c(o1)CCN(Cc1cccs1)CC2 | n | 11.2µM | n | u
CCCc1noc(-c2ccn3c(CNC(=O)c4ccc(OC)cc4)nnc3c2)n1 | n | n | n | u
CCOc1ccccc1C(=O)NCC(=O)N1CCN(c2ccccn2)CC1 | n | n | n | 28µM
CN(C)c1cc2c(cc1NC(=O)c1cccs1)n(C)c(=O)c(=O)n2C | x | x | x | n
COc1ccc(S(=O)(=O)N2CCN(Cc3ncc(-c4ccc(F)cc4)o3)CC2)cc1OC | x | x | x | n
O=C(NCc1ccccc1)c1ccccc1OC1CN(Cc2cccc(F)c2F)C1 | n | n | u | x
O=C(NC1CCCCC1)O[C@@H]1CO[C@H]2[C@@H]1OC[C@@H]2Nc1nccc(-c2cccs2)n1 | n | n | u | 32µM
CCc1ccc(C(=O)N2CCCN(c3nnc4ccccn34)CC2)cc1 | n | u | u | 25µM
Fc1ccc(Cc2nc3nccc(-c4ccsc4)n3n2)cc1 | n | n | n | 25µM
O=C(Nc1ccc(Cl)cc1)NC1CCN(c2ccc3nnc(C4CC4)n3n2)C1 (stereo not drawn) | n | x | x | x
O=C(Nc1ccccc1)c1cnc2c(c1)N([S+](=O)([O-])c1cccnc1)CCC2 | n | n | n | n
COc1ccc(-c2nc(-c3nnn4c3COC(c3ccccc3Cl)C4)no2)cc1F (stereo not drawn) | n | n | u | 13µM
O=C(NCc1cccnc1)c1ccc2nccn2c1 | n | n | n | 112µM!
CN1C[C@@H](NC(=O)c2ccc3c(c2)OCO3)C[C@H]1c1nc(-c2ccc(Cl)cc2)no1 | n | n | u | 32µM

From PubChem
